The source of these data is PubChem BioAssay (NCI).

Molecules are shown by their SMILES. Compounds without any hit were thinned out: in the full panel of roughly 79,000, 15% have a hit. Values without a mark were called inactive. No stated cut-off is given here; in the data, active means growth inhibition above about 70%; inactive means the rest.

The nature of one test: NCI Yeast Anticancer Drug Screen. Data for the sgs1 mgt1 strain (AID 161).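 Further: 0% = growth of cultures given vehicle only.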 The conditions noted are these: S. cerevisiae sgs1 mgt1 strain, at 50.0 µM, stronger effect = higher value. In outline:
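Yeast cells carrying a defined DNA-repair defect were exposed to test compounds. Growth inhibition was measured relative to vehicle-treated controls.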
Regarding `CCOC(=O)C(C=Nc1ccc(S(N)(=O)=O)cc1)C(=O)OCC`, the growth inhibition was 12.1%. On the same count and under the same terms, the figure for `O=C1CCCCCCCCCCC1Cc1cc(O)c(CC2CCCCCCCCCCC2=O)cc1O` (stereo unspecified) is -5.95%; for `COc1ccc(Cc2c[nH]c3cc(OC)c(OC)cc23)cc1OC` it is 18.9%.

For the compound `CC(C)(C)C(C)(C)CC(N)=O`, the growth inhibition was -4.3%. Same read-out and setting: the figure for `Cn1c(N)c(N=O)c(=O)n(C)c1=O` is -1.6%. Same read-out and setting: then `O=C(COc1ccccc1Cl)N1N=C(c2ccccc2)CC1(O)c1ccccc1` (stereo unspecified), with 25%; and `O=[N+]([O-])c1cc(/C=N/NS(=O)(=O)c2ccc(F)cc2)c(O)c([N+](=O)[O-])c1`, with -14.6%. As to `Cc1ccc2nc[nH]c2c1`, the growth inhibition was -10.8%. Same read-out and setting: then `C=CCOc1ccc(N)c([N+](=O)[O-])c1`, with 23.3%; and `COc1ccc(CCNC(=O)Cc2ccc(Cl)cc2)cc1OC`, with -9.7%; and `CC1=CC(=O)/C(=C/n2c(=S)[nH]c3ccc([N+](=O)[O-])cc32)C(=O)O1`, with -9.5%. The same measure, in the same setting: then `C[N+](C)(C)CCC(=O)N1C/C(=C\c2ccccc2)C(=O)/C(=C/c2ccccc2)C1`, with -34.1%; and `OCCCCCCO`, with 16.1%; and `CCN(CC)/[N+]([O-])=N/O`, with -2.35%. Turning to `CC(C)(O)c1cc2nc3ccccc3nc2n1CCO`, the growth inhibition is 8.45%. In the case of `COC(CCCl)c1ccc(C)cc1` (stereo unspecified), the growth inhibition was -24%. On the same count and under the same terms, the figure for `Nc1ncnc2c(C3OC(CO)C(O)C3O)nsc12` (stereo unspecified) is -37.1%; for `CCN(C)c1nc(N(C)CC)c2nc(N(C)CC)nc(N(C)CC)c2n1` it is 17.8%; for `CCCC(=O)Nc1cccc(Cl)c1` it is 8.85%. As to `OCCCc1ccccc1`, the growth inhibition was -2.55%. On the same count and under the same terms, then `COc1cc(C(O)C2(c3ccc(O)c(OC)c3)NC(=O)NC2=O)ccc1O` (stereo unspecified), with -9.35%.

A further test is described as follows: NCI Yeast Anticancer Drug Screen. Data for the cln2 rad14 strain (AID 165).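 Further: 0% = growth equal to vehicle treated cultures.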 The conditions noted are these: S. cerevisiae cln2 rad14 strain, at 50.0 µM, stronger effect = higher value. The essentials: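 Yeast carrying cln2 and rad14 alterations (cell cycle control and DNA damage repair) were exposed to compounds. Growth inhibition was measured against vehicle-treated controls.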
Consider `COc1cccc(/C=N\c2nc(-c3ccccc3Cl)cs2)c1O`, for which the growth inhibition was 21.9%. `COC(=O)C1CCC(=O)N1C(c1ccc(OC)cc1)c1ccc(OC)cc1` (stereo unspecified): the growth inhibition is 12.6%. Still for that read-out and setting: then `O=C(Nc1ccc(Cl)c([N+](=O)[O-])c1)Oc1ccc2ccccc2c1`, with 11.9%. As to `COc1ccc(CCN=Cc2ccc(Cl)cc2)cc1OC`, the growth inhibition was -1.2%.

Consider `C1CCC2(CC1)OCCS2`, for which the growth inhibition was 7.8%.

For `Nc1ccc(O)c(C(=O)O)c1`, the growth inhibition was 0.8%.

Regarding `O=S(=O)(OCC1CC2CCC1CC2)c1ccc(Br)cc1` (stereo unspecified), the growth inhibition is 0.8%. Same read-out and setting: the figure for `O=C(NC(CSSCC(NC(=O)OCc1ccccc1)C(=O)O)C(=O)O)OCc1ccccc1` (stereo unspecified) is -4.1%; for `CN(C)CC(N)C(=O)O` (stereo unspecified) it is -13.6%.

For `COC(=O)c1oc([N+](=O)[O-])c(-c2ccccc2)c1-c1ccccc1`, the growth inhibition was -11.5%. The same measure, in the same setting: then `COC(=O)c1cc(C(=O)OC)cc([N+](=O)[O-])c1`, with 20.4%.

`CS/C(=C\c1ccc2ccccc2[n+]1C)N1CCN(CCCO)CC1`: the growth inhibition was -20.6%. As for `Cc1c(O)nc(N)[nH]c1=O`, the growth inhibition was 1.7%. Same read-out and setting: the figure for `CCCC(=O)c1ccc2c(c1)CCc1cc(O)ccc1-2` is -5.05%; for `C=CCC(O)CC=C` it is -6.5%. On the same count and under the same terms, then `CCC(c1ccc(OC)cc1)c1cc2c(cc1OCCO)OCO2` (stereo unspecified), with 67.7%. In the case of `C(#CCN1CCOCC1)CCCN1CCOCC1`, the growth inhibition is -17.4%. Same read-out and setting: then `O=C1NC(N2CCCCC2)=N/C1=C\c1ccccc1`, with 23.7%; and `CC(=O)C(C(=O)C(=O)Nc1cc(Cl)c(Cl)cc1Cl)c1csc(N)n1` (stereo unspecified), with 7%; and `CCOC(=O)C(C=Nc1ccc(S(N)(=O)=O)cc1)C(=O)OCC`, with -22.4%. The same measure, in the same setting: then `O=C1CCCCCCCCCCC1Cc1cc(O)c(CC2CCCCCCCCCCC2=O)cc1O` (stereo unspecified), with -12.9%; and `COc1ccc(Cc2c[nH]c3cc(OC)c(OC)cc23)cc1OC`, with -57.8%; and `CC(C)(C)C(C)(C)CC(N)=O`, with -3.6%.

Take `Cn1c(N)c(N=O)c(=O)n(C)c1=O`: the growth inhibition is -12.8%.

Consider `O=C(COc1ccccc1Cl)N1N=C(c2ccccc2)CC1(O)c1ccccc1` (stereo unspecified), for which the growth inhibition is 8.35%. `O=[N+]([O-])c1cc(/C=N/NS(=O)(=O)c2ccc(F)cc2)c(O)c([N+](=O)[O-])c1`: the growth inhibition was 3.65%. Take `Cc1ccc2nc[nH]c2c1`: the growth inhibition is -11.4%. Consider `C=CCOc1ccc(N)c([N+](=O)[O-])c1`, for which the growth inhibition was 14.1%.

As for `COc1ccc(CCNC(=O)Cc2ccc(Cl)cc2)cc1OC`, the growth inhibition is 4.2%. Same read-out and setting: the figure for `CC1=CC(=O)/C(=C/n2c(=S)[nH]c3ccc([N+](=O)[O-])cc32)C(=O)O1` is 6.85%; for `C[N+](C)(C)CCC(=O)N1C/C(=C\c2ccccc2)C(=O)/C(=C/c2ccccc2)C1` it is 8.75%. As for `OCCCCCCO`, the growth inhibition was -16.7%. Still for that read-out and setting: then `CCN(CC)/[N+]([O-])=N/O`, with -0.6%; and `CC(C)(O)c1cc2nc3ccccc3nc2n1CCO`, with 4.25%; and `COC(CCCl)c1ccc(C)cc1` (stereo unspecified), with 3.8%.

`Nc1ncnc2c(C3OC(CO)C(O)C3O)nsc12` (stereo unspecified): the growth inhibition is -15.2%. With `CCN(C)c1nc(N(C)CC)c2nc(N(C)CC)nc(N(C)CC)c2n1`, the growth inhibition was 4.5%. For the compound `CCCC(=O)Nc1cccc(Cl)c1`, the growth inhibition was 7.65%. Same read-out and setting: the figure for `OCCCc1ccccc1` is -13.2%; for `COc1cc(C(O)C2(c3ccc(O)c(OC)c3)NC(=O)NC2=O)ccc1O` (stereo unspecified) it is -16.9%.
